Consider eight molecules from PubChem BioAssay (NCI).

Compounds without any hit were thinned out: in the full panel of roughly 83,000, 20% have a hit.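 Single-dose data. Exposure time 48 hours. Values below 10 considered active.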 A number with no mark means an inactive call. Calls of active or inactive are those of the source.

Among the test systems are SK-MEL-2 melanoma; EKVX NSCLC; SN12C renal; UO-31 renal; TK-10 renal; ACHN renal; CAKI-1 renal; A498 renal; CCRF-CEM leukemia; MOLT-4 leukemia; SR leukemia; OVCAR-8 ovarian; OVCAR-5 ovarian; OVCAR-4 ovarian; SK-OV-3 ovarian; IGROV1 ovarian; OVCAR-3 ovarian; HS 578T breast; NCI/ADR-RES ovarian.
What all share (experiment): NCI-60 one-dose screen, 48 h (100 = growth as untreated, 0 = no growth, -100 = all killed)
Common to all, as to details: 10 µM unless noted

In the case of `C=C(C)C1CCC2(C)OC2C1` (configuration not stated), the growth in the experiment with SK-MEL-2 melanoma was 111%; in the experiment on EKVX NSCLC, 87.4%; with SN12C renal, 108%; with UO-31 renal, 115%; with TK-10 renal, 100%; with ACHN renal it was 104%. Besides, the growth was 81.2% in the experiment with CAKI-1 renal; 141% in the experiment with A498 renal; 110% with CCRF-CEM leukemia; 90.7% with MOLT-4 leukemia; 116% in the experiment on SR leukemia; 113% with OVCAR-8 ovarian. The growth with OVCAR-5 ovarian is 102%; with OVCAR-4 ovarian, 94.6%; with SK-OV-3 ovarian, 116%; in the experiment with IGROV1 ovarian, 89.5%; with OVCAR-3 ovarian, 123%; in the experiment on HS 578T breast, 106%. In the experiment on NCI/ADR-RES ovarian, the growth was 99.6%.
On to `O=[N+]([O-])c1ccc(Oc2nc(Nc3ccc(O[C@H]4CO[C@H]5[C@@H]4OC[C@@H]5O)c(Cl)c3)ncc2F)c(Cl)c1`, for which the growth with SK-MEL-2 melanoma is 21.7%; in the experiment with EKVX NSCLC, 43.8%; in the experiment with SN12C renal, 15.9%; with UO-31 renal it was -9.77% (active); with TK-10 renal, 44.5%; with ACHN renal it was 19.3%. Also, the growth is 7.81% (active) in the experiment with CAKI-1 renal; -2.07% (active) in the experiment with A498 renal; 25.1% in the experiment on CCRF-CEM leukemia; -3.69% (active) in the experiment on MOLT-4 leukemia; 10.5% with SR leukemia; 32.5% with OVCAR-8 ovarian. Also, the growth was 43.2% with OVCAR-5 ovarian; 34.4% in the experiment with OVCAR-4 ovarian; 9.64% (active) in the experiment with SK-OV-3 ovarian; -13% (active) in the experiment on IGROV1 ovarian; 31.1% in the experiment on OVCAR-3 ovarian; -2.68% (active) with HS 578T breast. Also, in the experiment on NCI/ADR-RES ovarian, the growth was 81.3%.
With `COc1cc(OCc2cccc(-c3ccc(C(O)c4nccs4)cc3)c2C)cc(OC)c1CNCCNC(C)=O` (configuration not stated), the growth in the experiment on SK-MEL-2 melanoma was 122%; with EKVX NSCLC, 97%; in the experiment with SN12C renal it was 98.1%; in the experiment with UO-31 renal, 89%; in the experiment with TK-10 renal it was 98.9%; with ACHN renal, 101%. For the same molecule, the growth with CAKI-1 renal is 93.7%; in the experiment on A498 renal, 88.2%; in the experiment with CCRF-CEM leukemia it was 91.9%; with MOLT-4 leukemia, 94.9%; in the experiment with SR leukemia, 85.9%; in the experiment with OVCAR-8 ovarian, 96.1%. In addition, the growth was 98.5% in the experiment on OVCAR-5 ovarian; 91.8% in the experiment on OVCAR-4 ovarian; 113% with SK-OV-3 ovarian; 103% in the experiment with IGROV1 ovarian; 109% in the experiment with OVCAR-3 ovarian; 105% in the experiment on HS 578T breast. For the same molecule, the growth in the experiment with NCI/ADR-RES ovarian was 101%.
For the molecule `CCCCn1c(=O)c(-c2cc(-c3ccc(Cl)cc3)nc(-c3ccc(Cl)cc3)c2)cc2cc(C)ccc21`, the growth in the experiment with SK-MEL-2 melanoma was 118%; with EKVX NSCLC, 101%; with SN12C renal it was 92.2%; in the experiment with UO-31 renal, 86.2%; with TK-10 renal it was 98.7%; with ACHN renal it was 107%. The growth is 94.8% with CAKI-1 renal; 103% in the experiment with A498 renal; 101% with CCRF-CEM leukemia; 105% in the experiment on MOLT-4 leukemia; 109% with SR leukemia; 100% with OVCAR-8 ovarian. Further, the growth with OVCAR-5 ovarian is 100%; in the experiment on OVCAR-4 ovarian, 110%; in the experiment with SK-OV-3 ovarian it was 115%; with IGROV1 ovarian, 96.4%; in the experiment on OVCAR-3 ovarian, 112%; in the experiment with HS 578T breast, 99.1%. For the same molecule, in the experiment on NCI/ADR-RES ovarian, the growth is 104%.
Consider `Cc1ccc(-c2nc(N3CCN(C(=O)c4ccc(OC(F)(F)F)cc4)CC3)c3ccccc3n2)cc1`, for which the growth is 102% in the experiment on SK-MEL-2 melanoma; 88.5% in the experiment with EKVX NSCLC; 90.5% in the experiment with SN12C renal; 53.7% with UO-31 renal; 90.6% in the experiment on TK-10 renal; 89.5% in the experiment with ACHN renal. Further, the growth in the experiment on CAKI-1 renal was 69.8%; in the experiment on A498 renal it was 63.7%; in the experiment with CCRF-CEM leukemia, 75.3%; in the experiment on MOLT-4 leukemia, 56.8%; in the experiment with SR leukemia, 78.5%; with OVCAR-8 ovarian, 90.3%. Further, the growth is 97.8% with OVCAR-5 ovarian; 106% with OVCAR-4 ovarian; 99.3% in the experiment on SK-OV-3 ovarian; 85.6% in the experiment with IGROV1 ovarian; 93.9% with OVCAR-3 ovarian; 79.1% in the experiment with HS 578T breast. The growth in the experiment on NCI/ADR-RES ovarian was 84.4%.
In the case of `Cc1ccc(-c2nc(N3CCN(C(=O)Nc4ccc(Cl)c(C(F)(F)F)c4)CC3)c3ccccc3n2)cc1`, the growth is 96.5% in the experiment on SK-MEL-2 melanoma; 79.4% with EKVX NSCLC; 74.8% in the experiment with SN12C renal; 53.6% with UO-31 renal; 93.7% in the experiment on TK-10 renal; 71.5% in the experiment with ACHN renal. For the same molecule, the growth in the experiment on CAKI-1 renal was 53.6%; in the experiment with A498 renal, 45.9%; with CCRF-CEM leukemia, 65.8%; with MOLT-4 leukemia it was 49.2%; in the experiment on SR leukemia, 75%; with OVCAR-8 ovarian, 73.6%. Further, the growth in the experiment with OVCAR-5 ovarian was 86.9%; in the experiment with OVCAR-4 ovarian, 77.8%; in the experiment on SK-OV-3 ovarian, 81.7%; with IGROV1 ovarian, 78.2%; in the experiment on OVCAR-3 ovarian, 74.8%; in the experiment with HS 578T breast it was 82.2%. In addition, in the experiment on NCI/ADR-RES ovarian, the growth is 69.1%.
As for `COc1ccc2[nH]c(-c3ccccc3)c(/C=C(\C#N)S(=O)(=O)c3ccccc3)c2c1`, the growth in the experiment with SK-MEL-2 melanoma was 87%; in the experiment with EKVX NSCLC it was 56.7%; in the experiment with SN12C renal, 67%; in the experiment on UO-31 renal it was 70.2%; in the experiment on TK-10 renal, 92.4%; in the experiment on ACHN renal it was 71.6%. The growth with CAKI-1 renal is 76.6%; with A498 renal, 57.2%; in the experiment on CCRF-CEM leukemia, 36.2%; in the experiment with MOLT-4 leukemia, 17.4%; with SR leukemia, 2.79% (active); in the experiment with OVCAR-8 ovarian it was 60.7%. Besides, the growth is 101% with OVCAR-5 ovarian; 12.5% in the experiment on OVCAR-4 ovarian; 73.3% in the experiment with SK-OV-3 ovarian; 67% in the experiment on IGROV1 ovarian; 45.1% in the experiment with OVCAR-3 ovarian; 67.3% with HS 578T breast. For the same molecule, the growth in the experiment on NCI/ADR-RES ovarian is 30.5%.
For `O=c1c2cccc(Cl)c2sc2c(NCCCNCCO)nc3ccccc3c12`, the growth with SK-MEL-2 melanoma is 104%; in the experiment on EKVX NSCLC, 53.9%; in the experiment on SN12C renal, 39.1%; with UO-31 renal, 12.5%; in the experiment with TK-10 renal, 39.1%; in the experiment on ACHN renal, 10.3%. The growth with CAKI-1 renal is -46.9% (active); with A498 renal it was 10.8%; in the experiment on CCRF-CEM leukemia it was -14.6% (active); with MOLT-4 leukemia, -40.3% (active); in the experiment with SR leukemia, -51.2% (active); with OVCAR-8 ovarian, 27%. For the same molecule, the growth is 62.5% in the experiment with OVCAR-5 ovarian; 11.1% in the experiment on OVCAR-4 ovarian; 53.2% with SK-OV-3 ovarian; 15.3% with IGROV1 ovarian; -7.4% (active) in the experiment with OVCAR-3 ovarian; 20.3% with HS 578T breast. For the same molecule, the growth in the experiment on NCI/ADR-RES ovarian is 38.4%.
